From PubChem BioAssay (NCI)
This is part of a sample that, as a whole, favours compounds with a hit. Of some 83,000 tested, about 20% had one in any assay.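 Compound tested at a single concentration for 48 hours in 96-well plates; a percent growth value below 10 was scored as active.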 Unmarked numbers belong to inactive results. Active and inactive are the calls of the source.

Test system: HL-60(TB) leukemia
Test: NCI-60 one-dose screen, 48 h (100 = growth as untreated, 0 = no growth, -100 = all killed)
Settings: 10 µM unless noted

Row | SMILES | growth
1 | CCc1nc(C(N)=O)c(Nc2ccc(N3CCC(N4CCN(C)CC4)CC3)c(OC)c2)nc1NC1CCOCC1 | 9.89% (active)
2 | Brc1ccc(-c2nc3ccccc3s2)cc1 | 99.6%
3 | COC(=O)C1(C)COP(=O)(Nc2ccc(OC)cc2)OC1 (stereo not given) | 94.7%
4 | CCOC(=O)C1=C(c2ccccc2)N=c2s/c(=C/c3ccc(Br)cc3)c(=O)n2C1c1ccc(O)cc1 (stereo not given) | 94.9%
5 | CCn1cc(-c2ccnc(NCCNS(=O)(=O)c3cccc4ccccc34)c2)c(-c2cccc(O)c2)n1 | 103%
6 | CCN1C(=O)N(CC)C2Nn3c(s/c(=C\c4cccc(F)c4)c3=O)=NC21 (stereo not given) | 38.6%
7 | CN(C(=S)S(=O)(=O)C12CC3CC(CC(C3)C1)C2)c1ccccc1 | 11.5%
8 | COc1ccc(Cn2cc3c(c2-c2cc(OC)c(OC)c(OC)c2)CCc2cnoc2-3)cc1N | 5.54% (active)
9 | O=S1(=O)OC(c2ccc(O)c(Cl)c2)(c2ccc(O)c(Cl)c2)c2ccccc21 | 109%
10 | COc1nc(/C=C\Nc2ccc3c(c2)OCCOCCOCCOCCO3)nc(OC)n1 | 65.4%
11 | COc1cc2c(cc1OCCCCn1c(-c3cc(=O)c4ccccc4o3)nc3ccccc31)N=C[C@@H]1CCCN1C2=O | 91.2%
12 | CCOC(=O)c1ccc(N(C=O)CCC(=O)CCl)cc1 | -28.6% (active)
13 | CC(=O)O.[In] | 93.4%
14 | CCn1c(Cc2ccccc2Nc2c(Cl)cccc2Cl)nnc1SCC(=O)NN1C(=O)/C(=C/c2cccc(OC)c2OC)SC1=S | 97.5%
15 | CCN(CC)c1ccc(/C=C/C2=[N+](C)c3ccccc3C2(C)C)cc1 | 11.3%
16 | COc1ccc(-c2ncc(-c3ccccc3)[nH]2)cc1OC | -30.2% (active)
17 | CCN(CC)CCCC(Nc1c2ccc(Cl)cc2nc2ccc(OC)cc12)c1ccncc1 (stereo not given) | 101%
18 | C=CCOC(=O)C1=C(C)NC2=C(C(=O)CC(C)(C)C2)C1c1ccc(OC)cc1 (stereo not given) | 80.6%
19 | COc1ccc(C(=O)Nc2cccc(C3CCc4c(cc(OC)c(OC)c4OC)O3)c2)cc1 (stereo not given) | 10.7%
20 | O=S(=O)(NCC[C@@H]1C[C@H]1c1ccc2ccccc2c1)c1ccc(C(F)(F)F)cc1 | 96.5%

Row | SMILES | growth
21 | Nc1ccc(NC(=O)c2ccccc2)c2c1C(=O)c1ccccc1C2=O | 135%
22 | C=COCCCCCCCCCCCCCCCCCC | 73.8%
23 | COc1ccc(-c2c(-c3cc4c(c(OC)c3OC)OCO4)noc2N)cc1 | 16.8%
24 | C/C=C(\C)C(=O)N[C@H]1CC[C@]2(C)C3CC[C@@]4(C)C(CC[C@@H]4C(C)N(C)C)C3CCC2[C@H]1OC(C)=O (stereo not given in full) | 18.2%
25 | O=C1CC2C=CCN2C=C1NC(=O)C1CCCCC1 (stereo not given) | 101%
26 | N#Cc1c(-c2ccccc2)cc(-c2ccccc2)n(CCCCC(=O)O)c1=O | 102%
27 | COc1ccc2c(c1)/C(=C/c1sc(=S)n(Cc3ccco3)c1O)C=N2 | 3.03% (active)
28 | O=S(=O)(O)c1ccc(F)cc1 | 93.8%
29 | Oc1ccccc1-c1nnc(COc2ccc(Cl)cc2Cl)o1 | 3.89% (active)
30 | O=C(O)c1ccc(NC(=O)c2cccc(Nc3ccnc(C(F)(F)F)c3)c2)cc1 | 94.1%
31 | COc1cc2ncnc(Nc3ccc(O)cc3)c2cc1OC | 83.5%
32 | c1ccc(-c2nc3sc(C(c4ccccc4)c4ccccc4)nn3c2-c2ccccc2)cc1 | 112%
33 | Fc1cc(C(F)(F)F)ccc1-c1cncnc1NC1CCCCCC1 | 86.4%
34 | CCN(CC)CCn1c(=O)c2cc(OC)c(OC)cc2c2ccc3cc4c(cc3c21)OCO4 | 3.79% (active)
35 | O=C(c1ccc(/C=C/c2n[nH]c3ccccc23)cc1)N1CCNCC1 | 31.7%
36 | O=C1/C(=C\c2ccco2)SC(=S)N1CCc1ccc(O)cc1 | 76.3%
37 | COc1nc(N)nc2c1ncn2C1OC(CO)CC1O (stereo not given) | 98.9%
38 | CCOC(=O)C1=C(C)NC(=O)NC1c1c(Cl)n(-c2ccccc2)c2ccccc12 (stereo not given) | 73.4%
39 | O=C1COCCN1c1ccc(NCc2cn(Cc3ccccc3)c3ccccc23)cc1 | 99.1%
40 | COC1CC2CCC(C)C(O)(O2)C(=O)C(=O)N2CCCCC2C(=O)OC(C(C)CC2CCC(O)C(OC)C2)CC(=O)C(C)C=C(C)C(O)C(OC)C(=O)C(C)CC(C)/C=C/C=C/C=C1C (stereo not given) | 86.6%
